Here are results for 13 compounds from PubChem BioAssay.

Active and inactive are the calls of the source.

The subject of test [1] is Plasmodium falciparum Sir2 (PF13_0152, Sir2A). In words: pfSir2 binders on small-molecule microarrays, primary screen, biochemical, small-molecule microarray, 635 nm fluorescence (AID 1098).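 Further: score merges spot fluorescence intensity with its signal-to-noise ratio.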 The note with it: small-molecule microarray binding, fluorescence 635 nm; higher = more signal.
Test [2] can be described thus: small-molecule microarray binders of probe aDKK1, primary screen, biochemical, biotinylated probe, 635/667 nm fluorescence (AID 1099).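 Further: score merges 667nm spot fluorescence with signal to noise across triplicate slides; reference of the scale not given here.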 The note with it: higher = more signal.
The nature of test [3]: small-molecule microarray binders of probe aCHRDL2, primary screen, biochemical, biotinylated probe, 635/667 nm fluorescence (AID 1100). The note with it: higher = more signal.
A short description of test [4]: splicing luciferase reporter signal modulators, primary screen, spliceosome inhibition project, cell-based, HEK293, splice +/- reporter (AID 1101).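 Further: HEK293 cells carrying a splicing-competent luciferase reporter gene; test concentration not given here.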 To be noted: luminescence, 24 h, higher = more signal, called active from +8 up or from −8 down. A general note: Reporter assays use an easily measured gene product as a stand-in for the process of interest.
Test [5] concerns the target Fibroblast growth factor 10 (Homo sapiens) (UniProt O15520). Nature of the test: FGF10 binders on small-molecule microarrays, primary screen, biochemical, small-molecule microarray, 635 nm fluorescence (AID 1102). The note with it: FGF10 binding, fluorescence 635 nm, higher = more signal.
Test [6] relates to glycogen synthase kinase-3 (GSK3A per assay name; protocol says GSK3B). In words: GSK3 binders on small-molecule microarrays, primary screen, biochemical, small-molecule microarray, 635 nm fluorescence, GSK3A (AID 1103). Further: the record names both GSK3A and GSK3B. The note with it: small-molecule microarray binding, fluorescence 635 nm; higher = more signal.
Test [7] deals with Epidermal growth factor receptor (Homo sapiens) (UniProt P00533). In words: EGFR binders on small-molecule microarrays, primary screen, biochemical, small-molecule microarray, 635 nm fluorescence (AID 1104).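 Further: score merges 667 nm emission intensity with spot signal to noise over triplicate slides.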 The note with it: EGFR binding, higher = more signal.
Epidermal growth factor receptor (Homo sapiens), sequence (P00533 whole entry, looked up): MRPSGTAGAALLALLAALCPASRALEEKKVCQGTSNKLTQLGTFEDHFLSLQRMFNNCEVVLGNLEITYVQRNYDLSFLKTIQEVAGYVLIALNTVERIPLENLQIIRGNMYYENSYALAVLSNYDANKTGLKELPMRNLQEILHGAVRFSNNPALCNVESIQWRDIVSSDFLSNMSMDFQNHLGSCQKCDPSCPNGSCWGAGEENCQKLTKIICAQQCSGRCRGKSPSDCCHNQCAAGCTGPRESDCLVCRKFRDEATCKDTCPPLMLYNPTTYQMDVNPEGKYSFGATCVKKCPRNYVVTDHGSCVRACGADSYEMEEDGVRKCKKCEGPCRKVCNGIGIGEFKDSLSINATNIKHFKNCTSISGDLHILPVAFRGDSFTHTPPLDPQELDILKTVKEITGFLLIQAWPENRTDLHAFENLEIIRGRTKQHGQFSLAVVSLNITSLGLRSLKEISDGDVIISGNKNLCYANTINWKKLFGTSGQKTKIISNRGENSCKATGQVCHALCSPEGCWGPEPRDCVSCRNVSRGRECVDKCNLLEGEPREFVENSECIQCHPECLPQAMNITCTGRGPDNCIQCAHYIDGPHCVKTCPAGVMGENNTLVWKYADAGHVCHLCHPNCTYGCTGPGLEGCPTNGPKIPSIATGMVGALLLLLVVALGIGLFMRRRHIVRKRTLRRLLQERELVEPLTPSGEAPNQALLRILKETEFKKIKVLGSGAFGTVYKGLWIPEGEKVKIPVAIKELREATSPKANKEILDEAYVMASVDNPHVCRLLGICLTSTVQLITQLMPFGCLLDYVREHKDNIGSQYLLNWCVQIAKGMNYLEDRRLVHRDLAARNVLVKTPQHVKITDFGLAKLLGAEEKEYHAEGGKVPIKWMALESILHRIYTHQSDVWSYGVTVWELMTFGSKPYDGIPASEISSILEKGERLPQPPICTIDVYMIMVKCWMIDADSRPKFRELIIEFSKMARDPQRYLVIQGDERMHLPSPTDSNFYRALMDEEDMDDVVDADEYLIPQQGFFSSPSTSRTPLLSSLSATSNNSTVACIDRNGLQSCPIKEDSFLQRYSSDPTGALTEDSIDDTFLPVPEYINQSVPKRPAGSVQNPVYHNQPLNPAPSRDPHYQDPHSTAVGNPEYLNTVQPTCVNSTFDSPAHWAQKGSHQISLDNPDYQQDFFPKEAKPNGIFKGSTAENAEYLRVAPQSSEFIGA
For test [8], the target named is Follistatin-related protein 3 (Homo sapiens) (UniProt O95633). In words: FSTL3 binders on small-molecule microarrays, primary screen, biochemical, small-molecule microarray, 635 nm fluorescence (AID 1105).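 Further: score merges emission near 667 nm and signal to noise per printed spot across three slides.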 To be noted: FSTL3 binding, higher = more signal.
Follistatin-related protein 3 (Homo sapiens), sequence (O95633 whole entry, looked up): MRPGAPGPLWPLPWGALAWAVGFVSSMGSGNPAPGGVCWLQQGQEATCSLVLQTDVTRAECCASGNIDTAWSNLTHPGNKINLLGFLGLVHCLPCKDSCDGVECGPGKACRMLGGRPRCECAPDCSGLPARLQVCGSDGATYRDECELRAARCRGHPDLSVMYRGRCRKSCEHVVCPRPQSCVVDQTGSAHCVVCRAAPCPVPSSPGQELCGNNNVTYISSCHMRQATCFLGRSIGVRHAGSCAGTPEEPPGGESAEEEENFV
Test [9] has as its target Dickkopf-related protein 1 (Homo sapiens) (UniProt O94907). In words: DKK1 binders on small-molecule microarrays, primary screen, biochemical, small-molecule microarray, 635 nm fluorescence scan (AID 1106).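 Further: score merges emission near 667 nm with signal to noise over three replicate slides.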 To be noted: DKK1 binding, higher = more signal.
The subject of test [10] is Inhibin beta A chain (activin A). Nature of the test: INHBA (activin A) binders on microarrays, primary screen, biochemical, small-molecule microarray, 635 nm fluorescence scan (AID 1107).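 Further: mouse activin A protein probed at 4.33 µg/mL on printed slides; score merges bound-protein fluorescence near 667 nm with spot signal-to-noise.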 The note with it: small-molecule microarray binding, higher = more signal.

Fibroblast growth factor 10 (Homo sapiens), sequence (O15520 whole entry, looked up): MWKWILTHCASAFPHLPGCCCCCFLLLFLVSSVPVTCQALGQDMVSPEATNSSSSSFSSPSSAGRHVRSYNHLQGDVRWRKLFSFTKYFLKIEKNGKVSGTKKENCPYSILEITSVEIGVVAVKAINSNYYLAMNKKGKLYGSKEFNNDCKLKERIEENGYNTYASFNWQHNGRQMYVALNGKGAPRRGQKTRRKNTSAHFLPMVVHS
Dickkopf-related protein 1 (Homo sapiens), sequence (O94907 whole entry, looked up): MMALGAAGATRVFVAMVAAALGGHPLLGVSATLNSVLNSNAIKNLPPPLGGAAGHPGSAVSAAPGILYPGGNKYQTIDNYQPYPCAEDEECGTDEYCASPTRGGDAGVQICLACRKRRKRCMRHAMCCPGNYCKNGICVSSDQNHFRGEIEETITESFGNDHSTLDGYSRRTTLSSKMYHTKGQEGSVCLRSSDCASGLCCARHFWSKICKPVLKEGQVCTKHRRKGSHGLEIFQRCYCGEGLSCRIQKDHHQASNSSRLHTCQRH

For `Cc1ccc(S[C@]2(C(=O)NC(C)C)CC(=O)N(Cc3cc(C(F)(F)F)cc(C(F)(F)F)c3)[C@@H]2c2ccc(CO)cc2)cc1`, the composite z-score was 1.45 in test [1]; -0.227 in test [2]; 0.675 in [3]; -0.671 in test [5]; -1.27 in test [6]; -1.48 in [7]. Besides, the composite z-score was -1.57 in test [8], -1.5 in [9] and -0.403 in test [10]. The z-score in test [4] is 0.681 (inactive).
As for `COCCCNC(=O)[C@@]1(Sc2ccc(C)cc2)CC(=O)N(C2Cc3ccccc3C2)[C@@H]1c1ccc(CO)cc1`, the composite z-score in test [1] is 1.06; in [2], 0.106; in test [3], 0.899; in test [5], -1.39; in test [6], -0.429; in [7], -0.787. For the same compound, the composite z-score in test [8] was -1.42; in test [9] it was -1.76; in test [10], -0.115. In addition, the z-score in test [4] was -0.866 (inactive).
On to `COc1ccc(C#Cc2ccc3c(c2)[C@]2(C(=O)N3)[C@H](c3ccc(O)cc3)N3[C@H](c4ccccc4)[C@H](c4ccccc4)OC(=O)[C@H]3[C@@H]2C(=O)Nc2nc3ccccc3s2)cc1`, for which the composite z-score in test [1] came out at 1.48; in [2], 0.223; in [3] it was 0.342; in test [5], 1.28; in test [6], 1.31; in test [7], 0.45. The composite z-score was 1.2 in test [8], 0.775 in [9] and -0.604 in test [10]. For the same compound, in test [4], the z-score was -0.793 (inactive).
Regarding `NC(=O)[C@H]1[C@@H]2C(=O)O[C@@H](c3ccccc3)[C@@H](c3ccccc3)N2[C@@H](c2ccc(OCCO)cc2)[C@]12C(=O)Nc1ccc(C#CCCO)cc12`, the composite z-score in test [1] turned out to be 0.912; in test [2] it was 0.313; in test [3], 0.485; in test [5] it was 0.251; in test [6], 0.608; in test [7], 0.189. The values for the composite z-score in test [8], in [9] and in [10] were 0.255, 0.24 and 0.779, respectively. The z-score in test [4] is 0.728 (inactive).
Turning to `C#CCN([C@@H](Cc1ccccc1)C(=O)OC)[C@@H](/C=C/C1CC1)[C@H](O)Cc1ccccc1`, the composite z-score in test [1] was -0.437; in [2], -0.575; in [3], 0.37; in [5], -0.496; in [6], -0.489; in [7] it was -0.473. Further, the composite z-score is -0.494 in [8], -0.185 in [9] and 1.49 in test [10]. In test [4], the z-score was 0.414 (inactive).
On to `[N-]=[N+]=NCc1ccccc1[C@@H]1OC(c2ccc(OCCCO)cc2)=N[C@]1(CCS(=O)(=O)c1ccccc1)C(=O)O`, for which the composite z-score in [1] is 0.654; in [2] it was 0.79; in [3], 0.95; in test [5], 0.559; in test [6], -0.0623; in test [7], -0.231. Further, the composite z-score is -0.337 in [8], -0.713 in [9] and 1 in test [10]. For the same compound, the z-score in test [4] was -0.551 (inactive).
For the compound `CCCCCCCCCCC(O)C1C=CC2C(=O)N(c3ccccc3)C(=O)C2N1Nc1ccc(C#N)cc1` (stereo not given), the composite z-score in test [1] stood at 0.905; in test [2] it was 0.44; in test [3], 1.09; in test [5], 1.06; in [6], 1.02; in test [7] it was 0.17. Moreover, the composite z-score in test [8] is 0.788; in [9], -0.517; in test [10] it was 1.02. For the same compound, in test [4], the z-score was 1.08 (inactive).
With `COC(=O)[C@@]1(Cc2ccc(F)cc2)[C@H]2c3cc(C(=O)N4CCCC4)n(CCc4c[nH]c5ccccc45)c3C[C@H]2CN1C(=O)c1ccccc1`, the composite z-score worked out at 0.539 in test [1]; 0.948 in test [2]; 1.03 in [3]; 0.894 in test [5]; 1.32 in test [6]; 0.549 in test [7]. In addition, the composite z-score in [8] was 1.21; in [9] it was 0.113; in [10] it was 0.834. Also, the z-score in [4] is -0.593 (inactive).
As for `CCOC(=O)C[C@H]1[C@H](OC(=O)c2ccccc2-c2ccccc2)[C@@H](NC(=O)c2ccc3ccccc3c2)c2cc(OCCCO)ccc2N1C(=O)c1ccccc1`, the composite z-score was 0.162 in test [1]; -0.154 in [2]; -0.559 in [3]; 0.792 in test [5]; 0.601 in test [6]; 0.505 in [7]. Also, the values for the composite z-score in [8], in [9] and in [10] were 0.741, 0.427 and -0.124, respectively. In addition, the z-score in test [4] was -0.314 (inactive).
Turning to `O=C1O[C@H](c2ccccc2)[C@H](c2ccccc2)N2[C@H]1[C@@H](C(=O)O)[C@]1(C(=O)Nc3ccc(C#CCCO)cc31)[C@H]2c1ccccc1OCCO`, the composite z-score in test [1] was 0.582; in test [2], -0.445; in test [3], 0.094; in [5] it was 0.258; in test [6], -0.532; in test [7], -0.329. The results for the composite z-score in [8], in test [9] and in [10] were -0.224, -0.0493 and 0.671, respectively. Besides, the z-score in test [4] was -0.888 (inactive).
Regarding `CCCC=C(CCC)[C@@H](NS(=O)(=O)c1ccc(C(F)(F)F)cc1)c1ccccc1`, the composite z-score in [1] is 0.156; in test [2] it was -0.001; in test [3], 0.614; in [5], 0.0772; in [6], 0.571; in [7], -0.585. Further, the results for the composite z-score in test [8], in test [9] and in test [10] were -0.143, -0.61 and 0.388, respectively. Also, in [4], the z-score is -0.172 (inactive).
In the case of `CCOC(=O)C[C@H]1[C@H](OC(=O)c2cc3ccccc3oc2=O)[C@@H](NC(=O)CC(C)C)c2cc(OCCCO)ccc2N1C(=O)c1ccc2ccccc2n1`, the composite z-score in test [1] was 0.342; in test [2], -0.12; in test [3], -0.53; in test [5], 1.32; in [6], 0.998; in [7], 0.548. Moreover, the composite z-score is 1.14 in [8], 0.409 in test [9] and 0.413 in test [10]. The z-score in test [4] is 0.0136 (inactive).
As for `CC(C)[Si]1(C(C)C)OCc2cc(-c3ccc(-c4ccc(Cl)c(Cl)c4)o3)nc(-c3ccccc3)c21`, the composite z-score is 1.33 in [1]; -0.0755 in test [2]; 0.724 in test [3]; -1.08 in test [5]; -1.22 in [6]; -1.84 in test [7]. Moreover, the values for the composite z-score in [8], in [9] and in test [10] were -1.04, -1.32 and 1.05, respectively. In addition, the z-score in test [4] is 0.14 (inactive).
